Measurements: the antibiotic and cytotoxicity screens of Wong et al. (2023)
Among all 39,000 compounds or so, about 3,300 (8.5%) were called active. What follows is part of a selection rich in actives, with near analogues and random picks from the rest.

system: HepG2; experiment: cytotoxicity call (relative viability < 0.9); details: 10 µM

Row | SMILES | cytotoxicity call
1 | C[C@@H]1CN([C@@H](C)CO)S(=O)(=O)c2ccc(C3=CCCC3)cc2O[C@@H]1CN(C)C(=O)Cc1ccncc1 | inactive
2 | COc1ccc(NC(=O)Nc2ccc3c(c2)CC(=O)N([C@H](C)CO)C[C@H](C)[C@@H](CN(C)Cc2ccc(C(F)(F)F)cc2)O3)cc1 | inactive
3 | OCc1ccc(-c2cccs2)cc1 | inactive
4 | C[C@@H]1CN([C@H](C)CO)C(=O)CCCn2cc(nn2)CO[C@@H]1CN(C)C(=O)c1cc(-c2ccccc2)on1 | inactive
5 | COc1ccc(CN(C)C[C@H]2OCCCC[C@@H](C)Oc3ccc(NC(=O)Nc4ccc5c(c4)OCO5)cc3C(=O)N([C@H](C)CO)C[C@H]2C)cc1 | active
6 | CC(C)NC(=O)N(C)C[C@H]1Oc2c(NS(=O)(=O)c3ccccc3)cccc2C(=O)N([C@H](C)CO)C[C@@H]1C | inactive
7 | C[C@H](CO)N1C[C@H](C)[C@H](CN(C)Cc2ccc(C(=O)Nc3ccccc3N)cc2)OCCCC[C@H](C)Oc2ccc(N(C)C)cc2C1=O | inactive
8 | CCCNC(=O)C[C@H]1CC[C@@H]2[C@H](COc3ccc(NS(=O)(=O)c4ccccc4C)cc3C(=O)N2C)O1 | inactive
9 | COc1cccc(-n2cc(C(=O)NO)nn2)c1 | inactive
10 | CC(C)c1cccc(NC(=O)C[C@H]2CC[C@H]3[C@@H](COc4ccc(NC(=O)c5ccc(C#N)cc5)cc4C(=O)N3C)O2)c1 | inactive
11 | C[C@@H]1CCCCO[C@H](CN(C)C(=O)Nc2ccc(C(F)(F)F)cc2)[C@@H](C)CN([C@@H](C)CO)C(=O)c2cc(NC(=O)Cc3ccccc3)ccc2O1 | inactive
12 | C[C@H](CO)N1C[C@H](C)[C@H](CN(C)Cc2ccc(Oc3ccccc3)cc2)OCc2ccccc2-c2ccccc2C1=O | inactive
13 | CCO[C@@H]1OC(C(=O)N2CCN(Cc3ccccc3)CC2)=C[C@H](c2cn(C(C)=O)c3ccccc23)[C@H]1CCCOC(=O)NCCCCCC(=O)NO | inactive
14 | O=C(Cn1cnnn1)NS(=O)(=O)c1ccccc1 | inactive
15 | COCC#Cc1ccc([C@H]2[C@@H](CO)N3C(=O)CN(C(=O)C4CCOCC4)C[C@@H]23)cc1 | inactive
16 | CCCCCCC#C[Si](O[C@H](c1ccccc1)c1cn(Cc2cccc(Cl)c2)nn1)(C(C)C)C(C)C | inactive
17 | COc1ccc(-c2c(C)oc3ccc(Cl)cc23)cc1 | active
18 | Cc1noc(C)c1S(=O)(=O)Nc1ccc2c(c1)CC(=O)N([C@H](C)CO)C[C@H](C)[C@H](CN(C)Cc1ccc(Oc3ccccc3)cc1)O2 | inactive
19 | COc1ccc(NC(=O)Nc2ccc3c(c2)C(=O)N([C@@H](C)CO)C[C@@H](C)[C@@H](CN(C)CC2CCCCC2)OCCCC[C@@H](C)O3)cc1 | active
20 | C[C@H]1CN([C@@H](C)CO)C(=O)Cc2cc(NC(=O)NC3CCCCC3)ccc2O[C@H]1CN(C)C(=O)Nc1ccc(C(F)(F)F)cc1 | inactive
21 | C[C@H](CO)N1C[C@H](C)[C@H](CN(C)Cc2ccc(-c3ccccc3)cc2)Oc2ccc(NC(=O)Nc3ccc(F)cc3)cc2CC1=O | active
22 | C[C@H]1CN([C@@H](C)CO)C(=O)c2cccc(NS(=O)(=O)c3ccc(Cl)cc3)c2O[C@@H]1CN(C)Cc1ccc(C(F)(F)F)cc1 | inactive
23 | COc1ccc(CN(C)C[C@@H]2Oc3c(NC(=O)Nc4cccc5ccccc45)cccc3C(=O)N([C@H](C)CO)C[C@@H]2C)cc1 | inactive
24 | C[C@H](CO)N1C[C@H](C)[C@H](CN(C)S(=O)(=O)c2cn(C)cn2)Oc2ccc(NC(=O)NC3CCCCC3)cc2CC1=O | inactive
25 | CO[C@H]1O[C@H](COS(=O)(=O)O)[C@@H](O[C@@H]2O[C@@H](C(=O)O)[C@@H](OC)[C@H](O)[C@H]2OS(=O)(=O)O)[C@H](O)[C@H]1NS(=O)(=O)O | inactive

Row | SMILES | cytotoxicity call
26 | C[C@@H]1CCCCO[C@H](CN(C)Cc2ccc(Cl)c(Cl)c2)[C@@H](C)CN([C@H](C)CO)C(=O)c2cc(NC(=O)C3CCCCC3)ccc2O1 | inactive
27 | Cc1noc(C)c1S(=O)(=O)NC(C)C | inactive
28 | C[C@H](CO)N1C[C@H](C)[C@H](CN(C)C(=O)NC2CCCCC2)OCCCC[C@H](C)Oc2ccc(NC(=O)Nc3ccccc3)cc2C1=O | inactive
29 | COc1ccccc1C#Cc1cnc2c(c1)C(=O)N([C@H](C)CO)C[C@@H](C)[C@@H](CN(C)C(=O)CC1CC1)O2 | inactive
30 | C[C@H]1CN([C@@H](C)CO)C(=O)c2c(c3ccccc3n2C)-c2ccccc2CO[C@@H]1CN(C)Cc1ccccc1 | inactive
31 | Cc1ccc(S(=O)(=O)N(C)C[C@H]2OCCCC[C@H](C)Oc3ccc(NS(=O)(=O)c4ccc(F)cc4)cc3C(=O)N([C@H](C)CO)C[C@@H]2C)cc1 | inactive
32 | COc1ccc2nc(Cl)sc2c1 | inactive
33 | C[C@@H]1CN([C@H](C)CO)C(=O)Cc2cc(NC(=O)Cc3ccccc3)ccc2O[C@@H]1CN(C)Cc1ccc(C(F)(F)F)cc1 | active
34 | O=C(CCCCCCC(=O)Nc1ccccc1O)N/N=C/c1cc(Br)c(O)c(Br)c1 | inactive
35 | COc1ccc(S(=O)(=O)N(C)C[C@H]2OCCCC[C@H](C)Oc3ccc(NC(=O)Nc4ccc(C(F)(F)F)cc4)cc3C(=O)N([C@@H](C)CO)C[C@@H]2C)cc1 | inactive
36 | CCCNC(=O)N1C[C@H](C)[C@H](OC)CN(C)C(=O)c2cc(NS(=O)(=O)CC(F)(F)F)ccc2OC[C@@H]1C | inactive
37 | CC1CN(c2c(F)c(N)c3c(=O)c(C(=O)O)cn(C4CC4)c3c2F)CC(C)N1 (stereo not given) | inactive
38 | C[C@H]1CCCCO[C@H](CN(C)CC2CC2)[C@@H](C)CN([C@@H](C)CO)C(=O)c2cc(NC(=O)Nc3ccc(C(F)(F)F)cc3)ccc2O1 | inactive
39 | C[C@@H]1CN([C@@H](C)CO)C(=O)Cc2cc(NC(=O)Nc3cccc4ccccc34)ccc2O[C@H]1CN(C)S(=O)(=O)c1cccs1 | inactive
40 | CCCC#Cc1ccc2c(c1)O[C@@H](CN(C)S(=O)(=O)c1cccc(F)c1)[C@H](C)CN([C@H](C)CO)S2(=O)=O | inactive
41 | CN(C)CC(=O)N[C@H]1CC[C@H](CCNS(=O)(=O)c2ccccc2)O[C@H]1CO | inactive
42 | O=C(CN1CCOC1=O)N1CCC2(CCC(=O)N(CCCn3ccnc3)C2)CC1 | inactive
43 | Cc1noc(C)c1S(=O)(=O)Nc1ccc2c(c1)CC(=O)N([C@H](C)CO)C[C@@H](C)[C@@H](CN(C)S(=O)(=O)c1ccc(Cl)cc1)O2 | inactive
44 | CC(CCC(=O)O)C1CCC2C3CCC4CC(O)CCC4(C)C3CCC12C (stereo not given) | inactive
45 | C[C@H]1CN([C@@H](C)CO)S(=O)(=O)c2ccc(-c3cccc(F)c3)cc2O[C@H]1CN(C)S(C)(=O)=O | inactive
46 | C[C@@H]1CN([C@H](C)CO)C(=O)Cc2cc(NC(=O)Cn3cnnn3)ccc2O[C@H]1CN(C)C(=O)NC1CCCCC1 | inactive
47 | C[C@@H]1CN([C@H](C)CO)S(=O)(=O)c2ccc(C#C[C@@H](C)O)cc2O[C@@H]1CN(C)C(=O)C1CCCCC1 | inactive
48 | C[C@@H]1CCCCO[C@H](CN(C)C(=O)CCC(F)(F)F)[C@H](C)CN([C@H](C)CO)C(=O)c2cc(NS(=O)(=O)c3ccccc3)ccc2O1 | inactive
49 | COCc1cc(C)nc2n[nH]c(N)c12 | active
50 | CCOC(=O)c1nnn(-c2nonc2N)c1CN1CCSCC1 | inactive

Row | SMILES | cytotoxicity call
51 | C[C@@H]1CCCCO[C@H](CN(C)S(C)(=O)=O)[C@@H](C)CN([C@H](C)CO)C(=O)c2cc(NC(=O)c3ccncc3)ccc2O1 | inactive
52 | C[C@@H]1CCCCO[C@@H](CN(C)C(=O)Nc2ccccc2)[C@H](C)CN([C@H](C)CO)C(=O)c2cc(NC(=O)C3CCCCC3)ccc2O1 | inactive
53 | COc1ccc(S(=O)(=O)Nc2cccc3c2O[C@@H](CN(C)Cc2ccc(-c4ccccc4)cc2)[C@@H](C)CN([C@@H](C)CO)C3=O)cc1 | inactive
54 | O=C(Oc1ccc(C2CCCCC2)cc1)c1cccs1 | inactive
55 | C[C@@H]1CN([C@@H](C)CO)C(=O)c2cc(NC(=O)NC3CCCCC3)ccc2O[C@H]1CN(C)Cc1ccc(-c2ccccc2)cc1 | inactive
56 | C[C@@H]1CN([C@@H](C)CO)C(=O)c2cc(NC(=O)Cn3cnnn3)ccc2O[C@H]1CN(C)S(=O)(=O)c1ccc(Cl)cc1 | inactive
57 | O=C(CCCCCC(=O)Nc1ccccc1O)N/N=C/[C@H](O)[C@@H](O)[C@@H](O)[C@H](O)C(=O)O | inactive
58 | C[C@@H]1CN([C@H](C)CO)C(=O)c2cc(NC(=O)C3CCCCC3)ccc2O[C@@H](C)CCCCO[C@@H]1CN(C)C(=O)Nc1cccc2ccccc12 | active
59 | CC(C)NC(=O)N(C)C[C@H]1Oc2c(NC(=O)Nc3ccc4c(c3)OCO4)cccc2C(=O)N([C@@H](C)CO)C[C@H]1C | inactive
60 | C[C@H]1CN([C@@H](C)CO)C(=O)CCCn2nncc2CO[C@@H]1CN(C)C(=O)c1cc(-c2ccccc2)on1 | inactive
61 | C[C@H]1CN([C@@H](C)CO)C(=O)c2cccc(NC(=O)Nc3ccc(C(F)(F)F)cc3)c2O[C@@H]1CN(C)Cc1ccc(C(=O)Nc2ccccc2N)cc1 | inactive
62 | C[C@H]1CN([C@@H](C)CO)S(=O)(=O)c2ccc(-c3ccncc3)cc2O[C@H]1CN(C)Cc1ccc(Oc2ccccc2)cc1 | inactive
63 | Cc1c2oc3c(C)ccc(C(=O)OC(C)C4NC(=O)C(C(C)C)N(C)C(=O)CN(C)C(=O)C5CCCN5C(=O)C(C(C)C)NC4=O)c3nc-2c(C(=O)OC(C)C2NC(=O)C(C(C)C)N(C)C(=O)CN(C)C(=O)C3CCCN3C(=O)C(C(C)C)NC2=O)c(N)c1=O (stereo not given) | active
64 | CC(=O)Nc1ccc(OC(C)=O)cc1 | inactive
65 | C[C@@H]1CN([C@H](C)CO)C(=O)c2cccc(NC(=O)c3ccncc3)c2O[C@@H]1CN(C)S(=O)(=O)c1cccs1 | active
66 | C[C@@H]1CN([C@@H](C)CO)C(=O)c2cc(NC(=O)Nc3ccc(C(F)(F)F)cc3)ccc2O[C@H]1CN(C)Cc1ccc(C(F)(F)F)cc1 | active
67 | OCC1OC(OCCc2ccc(O)cc2)C(O)C(O)C1O (stereo not given) | inactive
68 | COc1ccc(NC(=O)Nc2ccc3c(c2)C(=O)N([C@@H](C)CO)C[C@@H](C)[C@@H](CN(C)Cc2ccc(Cl)c(Cl)c2)O3)cc1 | inactive
69 | CC1(COc2ccc3c(c2)ncn3-c2ccc3cccc(N4CCC(N)CC4)c3n2)COC1 | active
70 | C[C@H](CO)N1C[C@H](C)[C@@H](CN(C)Cc2ccc(C(F)(F)F)cc2)OCCCC[C@H](C)Oc2ccc(NC(=O)C3CCCCC3)cc2C1=O | inactive
71 | C[C@@H]1CN([C@H](C)CO)C(=O)c2cc(C#Cc3cccc(F)c3)cnc2O[C@@H]1CN(C)C(=O)C1CCOCC1 | inactive
72 | C[C@@H]1CN([C@H](C)CO)C(=O)Cc2cc(NS(=O)(=O)c3ccc(F)cc3)ccc2O[C@@H]1CN(C)Cc1ccc(Cl)c(Cl)c1 | active
73 | COc1ccc(CN(C)C[C@H]2Oc3ccc(NS(=O)(=O)c4c(C)noc4C)cc3CC(=O)N([C@H](C)CO)C[C@@H]2C)cc1 | inactive
